40 compounds from PubChem BioAssay (NCI) can be followed below.

Where “and” joins values, the source holds several entries; their conditions need not be identical. Identical values can stand only once. The panel holds about 79,000 compounds, 15% with a hit somewhere; the sample as a whole holds those more often. A number with no mark means an inactive call. Calls of active or inactive are those of the source. Cut-off read from the data, not from the text of the source: active = growth inhibition above about 70%; inactive = the rest.

The nature of the first assay: NCI Yeast Anticancer Drug Screen. Data for the rad50 strain (AID 155).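 Note: 0% = growth of vehicle-only cultures of the same strain.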 Conditions: S. cerevisiae rad50 strain growth inhibition, stronger effect = higher value; at 50.0 µM unless noted. The essentials: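 A DNA repair-deficient yeast mutant serves as the test organism; compound-induced growth inhibition is calculated against vehicle-treated cells.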
As to `Cc1ccc2c(c1)C(C)(C)C(C)(C)C2(C)C`, the growth inhibition was 1.5%.
With `CCOc1ccccc1Nc1ccc(N)cc1S(=O)(=O)O`, the growth inhibition was 9.45%.
On the same count and under the same terms, the result for `CC(C)COC(=O)C(CC(C)C)NC(=O)C(C)O` (stereo not given) reads 5.95%.
Same read-out and setting: the result for `CC(C)CC1N=C(NN=C(CCl)CCl)OP1(=O)NCCCCCCNP1(=O)OC(NN=C(CCl)CCl)=NC1CC(C)C` (stereo not given) reads 13.4%; that for `CCOC(=O)Cc1ccc2ccccc2c1`, 7.3%.
In the case of `Cc1cc2c(cc1Cl)SC(NNC1=NCCN1)=NS2(=O)=O`, the growth inhibition is -23.1%.
Regarding `CC1=C(C(=O)Nc2ccccc2)C(c2ccc3c(c2)OCO3)C(C(=O)Nc2ccccc2)=C(C)N1`, the growth inhibition was 38.3%.
For the compound `O=C(CC(=O)c1cc(Cl)ccc1O)c1ccc2ccccc2n1`, the growth inhibition is -0.35%.
Same read-out and setting: the result for `COc1cc(/C=C/C(=O)c2c(=O)o[nH][n+]2-c2ccccc2)ccc1[O-]` reads -3.75%; that for `O=C(/C=C/c1ccccc1)c1ccccc1`, -1.8% and -29.8%.
Same read-out and setting: then `O=C(O)c1ccccc1Br`, with 1.1%; and `Clc1nc(NCCc2ccccc2)c2ncn(-c3ccccc3)c2n1`, with 52.9%; and `Cc1ccc(C(=O)O)cc1`, with 2.95%.
Turning to `CC(=O)Nc1ccc(NC(=O)NCCCCCCNC(=O)Nc2ccc(NC(C)=O)cc2)cc1`, the growth inhibition was -1.5%.
As to `Cc1nc2ccccc2c2ccc([N+](=O)[O-])cc12`, the growth inhibition was 13.5%.
Same read-out and setting: then `C[N+]1(C)CCc2cc(O)c(O)cc2C1Cc1ccc(O)c(O)c1` (stereo not given), with -4.35%.
Still for that read-out and setting: then `O=c1[nH]c(=O)c2nc3c(=O)[nH]c(=O)[nH]c3nc2[nH]1`, with -14.2%; and `Cc1ccc(N=C2S/C(=C3/CCC=C3N3CCOCC3)N(c3ccc(Cl)cc3)C2=Nc2ccc(C)cc2)cc1`, with -8.9%; and `CC(=O)OCC1OC(n2c(Br)nc3c(=O)[nH]c(N)nc32)C(OC(C)=O)C1OC(C)=O` (stereo not given), with -1.5%.
Still for that read-out and setting: the result for `C1COC2(OC1)OCCCO2` reads -14.8%.
For the compound `Cc1nn2c(nnn2CCO)c1-c1ccccc1`, the growth inhibition is 10.7%.
On to `O=C(O)CCC1=Nc2cccc3cccc(c23)NC1=O`, for which the growth inhibition is 36.2%.
The same measure, in the same setting: then `CC(=O)Nc1nc(SCc2ccccc2)c2[nH]cnc2n1`, with -25.2%; and `CCc1ccc(NS(=O)(=O)c2ccccc2[N+](=O)[O-])cc1`, with 31.9%.
Still for that read-out and setting: then `O=C(O)c1cc([N+](=O)[O-])cc2c(=O)c3cnccc3[nH]c12`, with -23.6%.
The same measure, in the same setting: then `CCCCCCOc1ccccc1CO`, with 14.7%; and `Cc1c(=O)n(C)c2ccccc2[n+]1[O-]`, with 7.9%.
Regarding `CS(=O)(=O)c1nc2[nH]cnc(=S)c2[nH]1`, the growth inhibition is 8%.
The same measure, in the same setting: then `Clc1nc2n(c1/C=C/c1cccs1)CCS2`, with 28.4%; and `CN(C)/C=N/NC(=O)/C(C#N)=C/N(C)C`, with -26.1%.
Still for that read-out and setting: the result for `CN1CNC(=O)NC1` reads -37% and 10.6%; that for `O=[N+]([O-])c1ccn(Cc2ccccc2)c1`, -6.25%.
Same read-out and setting: the result for `CC1=CC(C)C(C(=O)OCC(C)C)C(C(=O)OCC(C)C)C1` (stereo not given) reads -13.2%.
With `NC(=S)c1cccc(OCCc2ccccc2)c1`, the growth inhibition is 97.7% (active).
On the same count and under the same terms, then `OC(COc1cccc(C(F)(F)F)c1)CN1CCN(c2cccc(F)c2)CC1` (stereo not given), with 98.7% (active).
`COC1OC(CO)C(O)C1OS(C)(=O)=O` (stereo not given): the growth inhibition was -11.7%.
Same read-out and setting: then `CCc1ccc(NC(=O)c2ccccc2)cc1CC`, with -11.3%.
Consider `OC1(Cc2ccccc2)CCCCCC1`, for which the growth inhibition is -2.3%.
Same read-out and setting: the result for `Cc1ccccc1N=C(N)N` reads 4.3%; that for `CCCCCCCCCCCCN1CCCC(O)C1` (stereo not given), 66.8%.

The nature of another assay: NCI Yeast Anticancer Drug Screen. Data for the mec2-1 strain (AID 157). Conditions: S. cerevisiae mec2-1 strain, stronger effect = higher value; at 50.0 µM unless noted. A digest of the protocol:
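Test agents were screened against the mec2-1 yeast strain, with defined DNA repair or cell cycle alteration. Growth was scored as inhibition against vehicle-only controls.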
With `Cc1ccc2c(c1)C(C)(C)C(C)(C)C2(C)C`, the growth inhibition is -0.8%.
Same read-out and setting: then `CCOc1ccccc1Nc1ccc(N)cc1S(=O)(=O)O`, with 0.85%; and `CC(C)COC(=O)C(CC(C)C)NC(=O)C(C)O` (stereo not given), with -17.4%.
Take `CC(C)CC1N=C(NN=C(CCl)CCl)OP1(=O)NCCCCCCNP1(=O)OC(NN=C(CCl)CCl)=NC1CC(C)C` (stereo not given): the growth inhibition is 5.05%.
Take `CCOC(=O)Cc1ccc2ccccc2c1`: the growth inhibition was -24.1%.
The same measure, in the same setting: the result for `Cc1cc2c(cc1Cl)SC(NNC1=NCCN1)=NS2(=O)=O` reads -8.65%; that for `CC1=C(C(=O)Nc2ccccc2)C(c2ccc3c(c2)OCO3)C(C(=O)Nc2ccccc2)=C(C)N1`, 33.5%; that for `O=C(CC(=O)c1cc(Cl)ccc1O)c1ccc2ccccc2n1`, 13.2%.
Turning to `COc1cc(/C=C/C(=O)c2c(=O)o[nH][n+]2-c2ccccc2)ccc1[O-]`, the growth inhibition is -7.1%.
On the same count and under the same terms, then `O=C(/C=C/c1ccccc1)c1ccccc1`, with 10.3% and -6.35%; and `O=C(O)c1ccccc1Br`, with 5.4%.
Still for that read-out and setting: the result for `Clc1nc(NCCc2ccccc2)c2ncn(-c3ccccc3)c2n1` reads 47.2%.
On the same count and under the same terms, the result for `Cc1ccc(C(=O)O)cc1` reads -17%; that for `CC(=O)Nc1ccc(NC(=O)NCCCCCCNC(=O)Nc2ccc(NC(C)=O)cc2)cc1`, 2.7%.
Regarding `Cc1nc2ccccc2c2ccc([N+](=O)[O-])cc12`, the growth inhibition was 4.45%.
As to `C[N+]1(C)CCc2cc(O)c(O)cc2C1Cc1ccc(O)c(O)c1` (stereo not given), the growth inhibition was 24.6%.
Regarding `O=c1[nH]c(=O)c2nc3c(=O)[nH]c(=O)[nH]c3nc2[nH]1`, the growth inhibition was -21.1%.
In the case of `Cc1ccc(N=C2S/C(=C3/CCC=C3N3CCOCC3)N(c3ccc(Cl)cc3)C2=Nc2ccc(C)cc2)cc1`, the growth inhibition was -13.4%.
`CC(=O)OCC1OC(n2c(Br)nc3c(=O)[nH]c(N)nc32)C(OC(C)=O)C1OC(C)=O` (stereo not given): the growth inhibition is 4.3%.
In the case of `C1COC2(OC1)OCCCO2`, the growth inhibition was 1.35%.
Take `Cc1nn2c(nnn2CCO)c1-c1ccccc1`: the growth inhibition is -5.65%.
Same read-out and setting: the result for `O=C(O)CCC1=Nc2cccc3cccc(c23)NC1=O` reads 32.2%; that for `CC(=O)Nc1nc(SCc2ccccc2)c2[nH]cnc2n1`, 1.75%; that for `CCc1ccc(NS(=O)(=O)c2ccccc2[N+](=O)[O-])cc1`, 42.6%.
With `O=C(O)c1cc([N+](=O)[O-])cc2c(=O)c3cnccc3[nH]c12`, the growth inhibition is -0.35%.
On the same count and under the same terms, then `CCCCCCOc1ccccc1CO`, with 10.6%.
Still for that read-out and setting: then `Cc1c(=O)n(C)c2ccccc2[n+]1[O-]`, with 16.1%; and `CS(=O)(=O)c1nc2[nH]cnc(=S)c2[nH]1`, with -8.2%; and `Clc1nc2n(c1/C=C/c1cccs1)CCS2`, with 23.2%.
Same read-out and setting: then `CN(C)/C=N/NC(=O)/C(C#N)=C/N(C)C`, with 2.3%.
In the case of `CN1CNC(=O)NC1`, the growth inhibition is -25.8% and -10.5%.
Take `O=[N+]([O-])c1ccn(Cc2ccccc2)c1`: the growth inhibition was 2.95%.
Same read-out and setting: then `CC1=CC(C)C(C(=O)OCC(C)C)C(C(=O)OCC(C)C)C1` (stereo not given), with -6%; and `NC(=S)c1cccc(OCCc2ccccc2)c1`, with 99.4% (active); and `OC(COc1cccc(C(F)(F)F)c1)CN1CCN(c2cccc(F)c2)CC1` (stereo not given), with 99% (active).
Same read-out and setting: then `COC1OC(CO)C(O)C1OS(C)(=O)=O` (stereo not given), with -4.25%.
Same read-out and setting: the result for `CCc1ccc(NC(=O)c2ccccc2)cc1CC` reads -11%; that for `OC1(Cc2ccccc2)CCCCCC1`, 1.3%; that for `Cc1ccccc1N=C(N)N`, 2.5%.
For `CCCCCCCCCCCCN1CCCC(O)C1` (stereo not given), the growth inhibition is 60.8%.
